FUS suppressor – rescues growth of FUS-expressing yeast; S. cerevisiae FUS-expressing, growth rescue, OD600, 24 h; hit rate 0.24% among 390,000; AID 1347120; Potency, µM (doses to about 76.6 µM), most hits filed as activators;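 further: plate controls were DMSO vehicle for no effect and reference control for full effect; nearly all actives have a fitted effect of over 55% in size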
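Quantitative HTS measuring growth restoration of FUS-toxic yeast. Galactose-induced cells (OD 0.005) were exposed 24hr at 30C to compounds at several concentrations, then absorbance at 600 nm was recorded.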
Abeta rescue – A-beta toxicity reversal in yeast; Potency, µM (top dose mostly 46.1 µM), most hits filed as activators; AID 1347071; hit rate 0.063% among 410,000; yeast expressing A-beta42, growth rescue, OD600, 48 h; response scale: 0% DMSO, 100% iron-clioquinol control; further: nearly all actives have a fitted effect of over 55% in size
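Growth rescue measured by 600 nm absorbance after 48 h yeast culture at 30 C with compound. Values normalized between DMSO and an equimolar ferric chloride plus clioquinol control.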
aSyn yeast inh – rescues yeast growth from alpha-synuclein toxicity; Yeast expressing alpha-synuclein, growth rescue, BacTiter-Glo, 24 h; Potency, µM (highest dose often 46.1 µM), inactives show at the highest dose growth rescue (activation), hits mostly activators; hit rate 0.14% among 370,000; further: % of control where 0% means no effect; nearly all actives have a fitted effect of over 65% in size
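Readout is rescue of growth in alpha-synuclein-expressing yeast, so inhibitors of toxicity appear as activators. Growth after 24 hr at 30 deg C in galactose medium is quantified by luminescence.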
Mito fusion act – blocks mitochondrial division or promotes mitochondrial fusion; Potency, µM (series often up to 46.1 µM), for inactives: at the top dose growth rescue (activation), actives largely listed as activators; S. cerevisiae fusion-defective mutant growth rescue, CellTiterGlo 48 h; hit rate 0.23% among 320,000; further: % of control where 0% means no effect; nearly all actives have a fitted effect of over 45% in size
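Read-out: ATP-based luminescence (CellTiterGlo, 10 min ambient) reporting growth of fusion-defective ts yeast after 48 hours at 37C on glycerol/ethanol YPEG medium in the presence of compound.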
TDP43 rescue – inhibitors of TDP-43 toxicity in yeast. TDP-43 expressing yeast growth rescue, BacTiter-Glo, 24 h. Potency, µM (titrated, usually from 46.1 µM), for the others: at the highest dose growth rescue (activation), actives largely listed as activators. hit rate 1.8% among 410,000; further: % of control where 0% means no effect; nearly all actives have a fitted effect of over 50% in size
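Cell-based yeast growth screen: TDP-43 expression induced in galactose, inoculum OD600=0.02 after raffinose pregrowth to mid-log. Read-out BacTiter-Glo luminescence at 24 hr, 30 deg C; inhibition of toxicity seen as signal increase.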
An asterisk follows results filed as active. Hits are enriched below; roughly 2.2% of the tested compounds scored in any of these assays. The call rests on the fitted dose curve; in most records, active means well fitted curve in the direction sought with a large enough effect; inconclusive means small, poorly fitted or top-dose-only effect, or another doubt; inactive means no such curve, though single readings can be large; an effect the other way counts as inactive or inconclusive. Potency means the concentration at half of the fitted maximal effect.

`CC(=O)N1N=C(c2cccc(Cl)c2)OC1c1cccc([N+](=O)[O-])c1` (stereo not drawn) gave FUS suppressor inactive, Abeta rescue inactive, aSyn yeast inh 3%, Mito fusion act 11% and TDP43 rescue 16µM*.
For CCc1ccccc1NC(=O)CN1CCN(C(=O)CNC(=O)c2ccc(N3CCCC3=O)cc2)CC1 the results were Abeta rescue inactive, aSyn yeast inh -5%, Mito fusion act 1% and TDP43 rescue -12%.
`COc1ccccc1N1CCN(C(=O)c2cc(-c3ccc4c(c3)OCO4)on2)CC1` gave FUS suppressor inactive, Abeta rescue inactive, aSyn yeast inh -1%, Mito fusion act 6% and TDP43 rescue -12%.
For CC(=O)N1CCc2c(sc3c2c(=O)n(CCc2ccccc2)c(=O)n3Cc2ccc(F)cc2)C1 the results were FUS suppressor inconclusive, Abeta rescue inactive and TDP43 rescue 16µM*.
`Nn1c(SCC(=O)Nc2cccc3ccccc23)nnc1-c1n[nH]c2c1CCC2` gave FUS suppressor inactive.
Nc1nc(-c2ccco2)nn1C(=O)c1ccccc1 was read as Abeta rescue inactive, aSyn yeast inh 2%, Mito fusion act 0% and TDP43 rescue 20%.
Screening CN1C(=O)/C(=N\OC(=O)c2cccc3ccccc23)c2ccccc21 returned FUS suppressor inactive, Abeta rescue inactive, aSyn yeast inh inconclusive, Mito fusion act -15% and TDP43 rescue 18µM*.
COc1ccc(-c2csc(NC(=O)C3COc4ccccc4O3)n2)cc1OC (stereo not drawn) was read as FUS suppressor inactive, Abeta rescue inactive, aSyn yeast inh -21%, Mito fusion act -10% and TDP43 rescue 35µM*.
Screening CCOCCCNC(=S)N1CCN(c2nc(-c3ccccc3)cs2)CC1 returned FUS suppressor inactive, Abeta rescue inconclusive, aSyn yeast inh -4%, Mito fusion act 0% and TDP43 rescue 20µM*.
`CCC[C@H](/C=C/C(=O)OC(C)(C)C)Sc1ccc(OC)cc1` gave FUS suppressor inactive.
Screening CCOC(=O)Cn1cc(CN2CCS(=O)(=O)N(Cc3ccccc3)C(C(=O)OC)C2)nn1 (stereo not drawn) returned FUS suppressor inactive.
Cc1cc(Nc2ccccc2)nc(-c2ccccc2O)n1 was read as FUS suppressor inactive, Abeta rescue inactive, aSyn yeast inh -26%, Mito fusion act 11% and TDP43 rescue 1%.
Screening O=c1sc2ccccc2n1CCOc1ccccc1 returned FUS suppressor inactive, Abeta rescue inactive, aSyn yeast inh 0%, Mito fusion act 9% and TDP43 rescue 11µM*.
Clc1ccc(-c2nn3cnnc3s2)c(Cl)c1 was read as FUS suppressor inactive, Abeta rescue inactive, aSyn yeast inh 4%, Mito fusion act 16% and TDP43 rescue 18µM*.
For Cc1cc(C)c(NC(=O)CS)c(Cl)c1 the results were FUS suppressor inactive, Abeta rescue inactive, aSyn yeast inh -1%, Mito fusion act -1% and TDP43 rescue 14%.
For COc1cc(-c2cc(OC)c3c(C)oc(C)c3c(=O)c2)ccc1OC(=O)c1ccccc1Cl the results were FUS suppressor 13µM*, Abeta rescue inactive and TDP43 rescue 13%.
For O=C(Nc1c(-c2ccccc2)nc2ncccn12)C1CC1 the results were FUS suppressor inactive.
Screening COc1cccc(N2CCN(C(=S)Nc3ccccc3OC)CC2)c1 returned FUS suppressor inactive, Abeta rescue inactive, aSyn yeast inh 1%, Mito fusion act -8% and TDP43 rescue 0%.
Screening COc1ccc(-n2c(SCC(=O)NCCCSC)nnc2-c2ccncc2)cc1 returned FUS suppressor inactive.
Screening COc1cccc(NC(=O)CSC2=Nc3ccccc3C3=NC(CC(=O)NCc4ccccc4OC)C(=O)N23)c1 (stereo not drawn) returned FUS suppressor 35µM*, Abeta rescue inactive and TDP43 rescue -4%.
Cc1c(C(=O)c2ccc(Cl)cc2Cl)cnc2cc3c(cc12)OCO3 was read as FUS suppressor inactive, Abeta rescue inactive, aSyn yeast inh 3%, Mito fusion act 13µM* and TDP43 rescue inconclusive.

From PubChem
